# Where “and” joins values, the source holds several entries; their conditions need not be identical. Equal entries are not always repeated. Results filed as inconclusive are left out. A call without a number means that no potency is given here. More than one record can exist for a structure, and the calls need not agree. Calls of active or inactive are those of the source. Unless noted, the call rests on the fitted dose curve; in most records, active means well fitted curve in the direction sought with a large enough effect; inconclusive means small, poorly fitted or top-dose-only effect, or another doubt; inactive means no such curve, though single readings can be large; an effect the other way counts as inactive or inconclusive.
# Columns and labels:
# [1] = tested on: OV90; test: Primary qHTS to identify gynecologic anti-cancer compounds using libraries of approved drugs and bioactive compounds (AID 1345084); details: Gynecologic cancer cell panel viability, ATPlite luminescence, 48 h; series mostly up to 57.5 µM; further: nearly all actives have a fitted effect of over 55% in size; further: potency means the concentration at half of the fitted maximal effect
# Method in brief: (§1)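 48 h compound exposure at 37 C, 5% CO2; five-point qHTS. ATPlite luminescence readout of cell ATP.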
# [2] = tested on: PA-1; test: as above; details: Gynecologic cancer cell panel viability, ATPlite luminescence, 48 h; series mostly up to 57.5 µM
# Method in brief: as §1
# [3] = tested on: SKOV3; test: as above; details: Gynecologic cancer cell panel viability, ATPlite luminescence, 48 h; series mostly up to 57.5 µM
# Method in brief: as §1
# [4] = tested on: Tov-21-G; test: as above; details: Gynecologic cancer cell panel viability, ATPlite luminescence, 48 h; series mostly up to 57.5 µM
# Method in brief: as §1
# [5] = tested on: Tov112D; test: as above; details: Gynecologic cancer cell panel viability, ATPlite luminescence, 48 h; series mostly up to 57.5 µM
# Method in brief: as §1
# [6] = Drug repurposing screens with cells derived from glioblastoma tumor samples (AID 1345199); details: GBM patient neurospheres viability, ATP luminescence, 48 h; further: nearly all actives have a fitted effect of over 40% in size; further: potency means the concentration at half of the fitted maximal effect
# Method in brief: (§2)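 Primary testing used CD133+ neurospheres from four GBM patients, seven concentrations, 48 h exposure and ATP-based viability; confirmation added three slower-growing patient lines.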
# [7] = target: Nuclear receptor subfamily 1 group I member 2 (Rattus norvegicus) (UniProt Q9R1A7); test: qHTS assay for small molecule activators of the rat pregnane X receptor (rPXR) signaling pathway (AID 651751; call rule not given here); details: rPXR reporter cells, luciferase (One-Glo), 24 h
# Nuclear receptor subfamily 1 group I member 2 (Rattus norvegicus), sequence (Q9R1A7 whole entry, looked up): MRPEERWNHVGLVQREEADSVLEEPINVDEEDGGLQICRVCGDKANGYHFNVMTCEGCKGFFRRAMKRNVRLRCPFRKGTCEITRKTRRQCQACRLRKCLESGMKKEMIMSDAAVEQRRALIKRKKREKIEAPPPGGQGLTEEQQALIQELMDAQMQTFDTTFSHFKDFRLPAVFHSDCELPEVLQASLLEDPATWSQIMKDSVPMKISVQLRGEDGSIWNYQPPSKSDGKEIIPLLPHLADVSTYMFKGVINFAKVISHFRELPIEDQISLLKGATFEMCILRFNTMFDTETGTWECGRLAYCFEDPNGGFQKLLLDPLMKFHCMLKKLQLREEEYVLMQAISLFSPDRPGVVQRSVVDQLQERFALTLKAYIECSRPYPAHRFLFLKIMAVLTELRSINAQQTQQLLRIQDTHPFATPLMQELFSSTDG
# [8] = qHTS assay for small molecule activators of the human pregnane X receptor (PXR) signaling pathway (AID 720659; call rule not given here)
# [9] = tested on: astro; test: Drug repurposing screens with cells derived from glioblastoma tumor samples (AID 1345199); details: viability, ATP luminescence, 48 h; series mostly up to 45.9 µM; further: nearly all actives have a fitted effect of over 40% in size; further: potency means the concentration at half of the fitted maximal effect
# Method in brief: as §2
# [10] = qHTS assay to identify inhibitors of the type 1 interferon - major histocompatibility complex class I in skeletal muscle: Counter screen cell viability and HiBit confirmation (AID 1347412); details: iHSKM muscle cells + IFN-b, HiBiT or CellTiter-Glo, 24 h; Viability; further: potency means the concentration at half of the fitted maximal effect; nearly all actives have a fitted effect of over 60% in size
# Method in brief: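 CRISPR HLA-B*08:01-HiBit immortalized human myoblasts (C25cl48) stimulated with 4 ng/ml IFN-beta and compounds (12-point 1:3, top 46 uM final) for 24 h at 37 C. Duplicate plates read by HiBit lytic luminescence or CellTiter Glo ATP.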
# [11] = at 45.9 µM (top of the series), tumour line B
# [12] = at 45.9 µM (top of the series), tumour line D
# [13] = at 46.1 µM (top of the series), tumour line C
# [14] = at 46 µM (top of the series), tumour line A
smiles,measurement,setting,value
CC(C)C(=O)Oc1ccc(CO)cc1[C@H](CCN(C(C)C)C(C)C)c1ccccc1,Potency,[1],inactive
same,Potency,[2],inactive
same,Potency,[3],inactive
same,Potency,[4],inactive
same,Potency,[5],inactive
O=C(CCN1CCN(C(=O)OCc2cc(Cl)cc(Cl)c2)CC1)c1ccc2[nH]c(=O)oc2c1,Potency,[1],inactive
same,Potency,[2],inactive
same,Potency,[3],inactive
same,Potency,[4],inactive
same,Potency,[5],inactive
Cn1c(N2CCCCS2(=O)=O)nc(C(=O)NCc2ccc(F)cc2)c(O)c1=O,Potency,[1],inactive
same,Potency,[2],inactive
same,Potency,[3],inactive
same,Potency,[4],inactive
same,Potency,[5],inactive
Cc1ccn(-c2ccc(-c3ncco3)cc2)c(=O)c1-c1ccc2nc(N)ncc2c1,Potency,[1],inactive
same,Potency,[2],11.2 µM (active)
same,Potency,[3],3.55 µM (active)
same,Potency,[4],11.2 µM (active)
same,Potency,[5],inactive
CC(C)(C)c1cc(C(=O)O)c(NC(=O)Nc2ccc3[nH]ncc3c2)s1,Potency,[1],inactive
same,Potency,[2],inactive
same,Potency,[3],inactive
same,Potency,[4],inactive
same,Potency,[5],inactive
Cc1c(NC(=O)c2ccc(C(C)(C)C)cc2)cccc1-c1cn(C)c(=O)c(Nc2ccc(C(=O)N3CCOCC3)cc2)n1,Potency,[1],inactive
same,Potency,[2],inactive
same,Potency,[3],inactive
same,Potency,[4],inactive
same,Potency,[5],inactive
CC(C)(C)NC(=O)Nc1cccc(Nc2ncc(F)c(NC(C)(C)CO)n2)c1,Potency,[1],inactive
same,Potency,[2],inactive
same,Potency,[3],inactive
same,Potency,[4],inactive
same,Potency,[5],inactive
NC(=O)c1cccc(-c2cc(Nc3ccc(OC(F)(F)F)cc3)ncn2)c1,Potency,[1],inactive
same,Potency,[2],inactive
same,Potency,[3],inactive
same,Potency,[4],inactive
same,Potency,[5],inactive
CO[C@H]1C=CO[C@@]2(C)Oc3c(C)c(O)c4c(O)c(c5c(c4c3C2=O)NC2(CCN(CC(C)C)CC2)N=5)=NC(=O)C(C)=CC=C[C@H](C)[C@H](O)[C@@H](C)[C@@H](O)[C@@H](C)[C@H](OC(C)=O)[C@H]1C,Potency,[1],inactive
same,Potency,[2],inactive
same,Potency,[3],inactive
same,Potency,[4],inactive
same,Potency,[5],inactive
O=C1NCC2(CCN(CCc3ccccc3)CC2)O1,Potency,[1],inactive
same,Potency,[2],inactive
same,Potency,[3],inactive
same,Potency,[4],inactive
same,Potency,[5],inactive
same,"activity, negative = cell killing",[6]; [11],-4.5% (inactive)
same,"activity, negative = cell killing",[6]; [12],-9.33% (inactive)
same,"activity, negative = cell killing",[6]; [13],-12.7% (inactive)
CC(C)OC(=O)C(C)(C)Oc1ccc(C(=O)c2ccc(Cl)cc2)cc1,Potency,[1],inactive
same,Potency,[2],inactive
same,Potency,[3],inactive
same,Potency,[4],inactive
same,Potency,[5],inactive
same,"activity, negative = cell killing",[6]; [11],-21.9% (inactive)
same,Potency,[6]; tumour line A,11.2 µM (active)
same,max response,[7],-0.28% (inactive)
O=C(O)c1cc(-c2ccccc2)nc2ccccc12,Potency,[1],inactive
same,Potency,[2],inactive
same,Potency,[3],28.2 µM (active) and inactive
same,Potency,[4],inactive
same,Potency,[5],inactive
same,"activity, negative = cell killing",[6]; [11],-26% (inactive)
same,"activity, negative = cell killing",[6]; [12],-24.8% (inactive)
same,"activity, negative = cell killing",[6]; [13],-23% (inactive)
same,max response,[7],-0.78% (inactive)
same,outcome,[8],inactive
CN(C)CCC(c1ccccc1)c1ccccn1 (stereo not given),Potency,[1],inactive
same,Potency,[2],inactive
same,Potency,[3],inactive
same,Potency,[4],inactive
same,Potency,[5],inactive
same,"activity, negative = cell killing",[6]; [11],-6.99% (inactive)
same,"activity, negative = cell killing",[6]; [12],-4.75% (inactive)
same,"activity, negative = cell killing",[6]; [14],-22.4% (inactive)
same,"activity, negative = cell killing",[6]; [13],-14.6% (inactive)
same,Potency,[9],inactive
same,max response,[7],2.3% (inactive)
same,outcome,[8],inactive
C[C@@H](O)[C@H]1C(=O)N2C(C(=O)O)=C(S[C@@H]3CN[C@H](C(=O)N(C)C)C3)[C@H](C)[C@H]12,Potency,[1],inactive
same,Potency,[2],inactive
same,Potency,[3],inactive
same,Potency,[4],inactive
same,Potency,[5],inactive
same,"activity, negative = cell killing",[6]; [11],-4.52% (inactive)
same,"activity, negative = cell killing",[6]; [12],4.08% (inactive)
same,"activity, negative = cell killing",[6]; [14],-23.7% (inactive)
same,"activity, negative = cell killing",[6]; [13],-22.4% (inactive)
COc1ccc2cc(-c3nc(-c4ccc(S(C)=O)cc4)[nH]c3-c3ccncc3)ccc2c1 (stereo not given),Potency,[1],inactive
same,Potency,[2],inactive
same,Potency,[4],inactive
same,Potency,[5],inactive
O=c1[nH]cnc2c1ncn2[C@H]1CC[C@@H](CO)O1,Potency,[1],inactive
same,Potency,[2],inactive
same,Potency,[3],inactive
same,Potency,[4],inactive
same,Potency,[5],inactive
same,"activity, negative = cell killing",[6]; [11],-2.39% (inactive)
same,"activity, negative = cell killing",[6]; [12],8.81% (inactive)
same,"activity, negative = cell killing",[6]; [14],-25.7% (inactive)
same,"activity, negative = cell killing",[6]; [13],-15.1% (inactive)
same,max response,[7],-1.01% (inactive) and 3.56% (inactive)
same,outcome,[8],inactive
COc1ccccc1N1CCN(CCCNc2cc(=O)n(C)c(=O)n2C)CC1,Potency,[1],inactive
same,Potency,[2],inactive
same,Potency,[3],inactive
same,Potency,[4],inactive
same,Potency,[5],inactive
same,"activity, negative = cell killing",[6]; [11],-12.1% (inactive) and -4.13% (inactive)
same,"activity, negative = cell killing",[6]; [12],1.29% (inactive) and -19.7% (inactive)
same,"activity, negative = cell killing",[6]; [14],-30.8% (inactive)
same,"activity, negative = cell killing",[6]; [13],-17.7% (inactive) and -6.4% (inactive)
OC[C@@H](O)[C@H](O)[C@H](O)[C@@H](O)CO,Potency,[1],inactive
same,Potency,[2],inactive
same,Potency,[3],inactive
same,Potency,[4],inactive
same,Potency,[5],inactive
same,"activity, negative = cell killing",[6]; [11],0.357% (inactive) and -12% (inactive)
same,"activity, negative = cell killing",[6]; [12],-2.85% (inactive) and -9.13% (inactive)
same,"activity, negative = cell killing",[6]; [14],-13.7% (inactive) and -24.1% (inactive)
same,"activity, negative = cell killing",[6]; [13],-4.39% (inactive) and -14.9% (inactive)
CC(C)(C)c1ccc(C(O)CCCN2CCC(C(O)(c3ccccc3)c3ccccc3)CC2)cc1 (stereo not given),Potency,[1],inactive
same,Potency,[2],inactive
same,Potency,[3],inactive
same,Potency,[4],inactive
same,Potency,[5],inactive
same,"activity, negative = cell killing",[6]; [13],-2.38% (inactive)
same,Potency,[6]; tumour line A,5.01 µM (active)
same,Potency,[6]; tumour line B,11.2 µM (active)
same,Potency,[6]; tumour line D,10 µM (active)
same,Potency,[10],22.2 µM (active)
O=C1NC(=O)C(c2ccccc2)(c2ccccc2)N1,Potency,[1],inactive
same,Potency,[2],inactive
same,Potency,[3],inactive
same,Potency,[4],inactive
same,Potency,[5],inactive
same,"activity, negative = cell killing",[6]; [11],-5.12% (inactive)
same,"activity, negative = cell killing",[6]; [12],-12.9% (inactive)
same,"activity, negative = cell killing",[6]; [14],-29.6% (inactive)
same,"activity, negative = cell killing",[6]; [13],10.5% (inactive)
same,max response,[7],-3.01% (inactive) and 3.12% (inactive) and 2.23% (inactive)

# From PubChem BioAssay (NCATS)
